Laboratory results as given in PubChem BioAssay (NCATS).
Records with an inconclusive call do not appear. Activity calls are given as the source filed them. Unless noted, calls come from the whole dose curve; as a rule, active = well fitted curve in the direction sought with a large enough effect; inconclusive = small, poorly fitted or top-dose-only effect, or another doubt; inactive = no such curve, though single readings can be large; an effect the other way counts as inactive or inconclusive.

Columns and labels:
[1] = Cell Viability - BJ (AID 421; calls by dose curve;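 note: potency is the fitted concentration of half-maximal effect; cells exposed to compound for 40 hours at 37 °C before readout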); details: BJ fibroblast viability, qHTS
Summary of the method: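 Cytotoxicity in human BJ foreskin fibroblasts is scored as loss of cellular ATP after a 40-hour exposure, measured by luciferase luminescence. Controls are DMSO and 100 uM tamoxifen.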

[2] = Cell Viability - Jurkat (AID 426;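 active = dose-dependent loss of cell ATP signal giving a full or clear fitted curve, ranked by lower potency value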; note: potency is the fitted concentration of half-maximal effect); details: qHTS
Summary of the method: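 Jurkat (Clone E6-1) cells, 5000/well in complete medium, exposed to compounds for 40 hr at 37C; intracellular ATP measured by CellTiter-Glo luminescence after 20 min at room temperature. AC50 from Hill fits.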

[3] = Cell Viability - Hek293 (AID 427;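 active = compounds whose dose-response curve shows a full or clear partial loss of cell viability, called from curve shape rather than a numeric limit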;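 note: potency is the fitted concentration of half-maximal effect; cells exposed to compound for 40 hours at 37 °C before reading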); details: qHTS
Summary of the method: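 qHTS, human embryonic kidney (adenovirus-transformed) cells; 40 hr cpd, 37 °C; CellTiter-Glo ATP luminescence. Norm: DMSO = 0, 100 uM tamoxifen = 100% inhibition. Hill-fit AC50.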

[4] = Cell Viability - HepG2 (AID 433; calls by dose curve;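 note: potency is the fitted concentration of half-maximal effect; potency for ATP loss meaning cytotoxicity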); details: qHTS
Summary of the method: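 Cytotoxicity read as ATP loss (CellTiter-Glo luminescence) after 40 hr compound exposure of HepG2, 1500 cells/well, 37 °C. AC50 by Hill equation; 0% set by DMSO, 100% inhibition by 100 uM tamoxifen.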

[5] = Cell Viability - MRC5 (AID 434; calls by dose curve;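 note: potency is the fitted concentration of half-maximal effect; potency reflects cytotoxicity seen as loss of intracellular ATP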); details: MRC5 lung fibroblast viability, qHTS
Summary of the method: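 MRC5 normal human lung fibroblasts (1500/well) were treated with compounds for 40 hr at 37 °C in complete medium, and viable cells were measured as intracellular ATP by CellTiter-Glo luminescence. AC50 came from Hill fits, normalized to DMSO and 100 uM tamoxifen.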

[6] = biological target: Mitogen-activated protein kinase 10 (Mus musculus) (UniProt Q61831); test: JNK3 AlphaScreen Assay (AID 530; active = well fitted curve in either direction with a large enough effect, not every such curve was filed as active;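 note: kinase came from lysate of stimulated human HepG2 cells; signal reports phosphorylation of biotinylated GST-cJun 1-79 at Ser73 with 10 µM ATP; % is set by controls: 0 for no effect and ±100 for the full control effect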)
Summary of the method: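 Inhibitors reduce antibody binding to phosphorylated biotin-cJun, lowering AlphaScreen luminescence. Lysates from HepG2 cells pre-activated by IL-1beta plus TNF-alpha supplied JNK3; compounds were titrated.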

[7] = Cell Viability - N2a (AID 540); details: N2a mouse neuroblastoma cell viability; activity change, negative = cytotoxicity: at 92.2 µM (top of the series);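 note: plate controls were DMSO alone for no effect and tamoxifen control for full effect; nearly all actives have a fitted effect of over 45% in size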
Summary of the method: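 Mouse neuroblastoma N2a cells, 1500/well, exposed to compounds 40 h at 37 °C in complete medium. Viability measured as cellular ATP by CellTiter-Glo luminescence; AC50 from Hill fits of concentration-response.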

[8] = Cell Viability - NIH 3T3 (AID 541); details: NIH 3T3 cell viability, qHTS; activity change, negative = cytotoxicity: at 92.2 µM (top of the series);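 note: plate controls were DMSO alone for no effect and tamoxifen positive control for full effect; nearly all actives have a fitted effect of over 25% in size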
Summary of the method: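 Mouse NIH 3T3 fibroblasts, 1000 cells/well, rested 5 hr at 37 °C, then exposed to compound for 40 hr at 37 °C in complete medium. Viability read as intracellular ATP by CellTiter-Glo luminescence; AC50 from Hill-equation fits of concentration-response data.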

[9] = Cell Viability - HUV-EC-C (AID 542); note: % is set by controls: 0 for no effect and ±100 for the full control effect; nearly all actives have a fitted effect of over 35% in size
Summary of the method: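 HUV-EC-C human vascular endothelial cells, 1000/well, exposed to compound for 40 hr at 37 °C in complete medium. Intracellular ATP was read by CellTiter-Glo luminescence. AC50 came from Hill-equation fits of concentration-response data.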

[10] = Cell Viability - H-4-II-E (AID 543); note: % is set by controls: 0 for no effect and ±100 for the full control effect; nearly all actives have a fitted effect of over 35% in size
Summary of the method: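 Rat hepatoma H-4-II-E cells, 1500 per well, treated 40 h at 37 °C in complete medium. Cellular ATP read by CellTiter-Glo luminescence; AC50 from Hill fits of concentration-response.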

[11] = Cell Viability - SH-SY5Y (AID 544); note: nearly all actives have a fitted effect of over 55% in size
Summary of the method: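 SH-SY5Y human neuroblastoma cells (1500/well) incubated 5 h, then compound-treated 40 h at 37 °C in complete medium. Viability read as intracellular ATP by CellTiter-Glo luminescence after 20 min; AC50 from Hill-equation fits of qHTS concentration-response.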

[12] = Cell Viability - Renal Proximal Tubule (AID 545); details: renal proximal tubule cells viability, primary cells of rat origin; at 91.7 µM (top of the series); note: nearly all actives have a fitted effect of over 40% in size
Summary of the method: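 Viability taken as intracellular ATP (CellTiter-Glo luminescence) after 40 hr, 37 °C compound treatment of primary proximal tubule cells from rat kidney, 1000 cells/well; Hill-equation fits of qHTS concentration-response data gave AC50.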

[13] = Cell Viability - Mesenchymal (AID 546); details: mesenchymal cells viability, qHTS; activity change, negative = cytotoxicity: at 91.7 µM (top of the series);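 note: cells exposed to compound for 40 hours before reading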
Summary of the method: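 Normal human renal glomerulus-derived kidney mesenchymal cells, 1000 per well in complete medium, were treated with compounds for 40 hr at 37 °C. Viability was read as intracellular ATP by CellTiter-Glo luminescence; AC50 values came from Hill-equation fits of qHTS concentration-response data.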

[14] = Cellular Toxicity (caspase-3) HepG2 (AID 654);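 note: cells exposed to compound for 16 hours before reading; 0% = DMSO alone and 100% = caspase signal from 100 µM tamoxifen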
Summary of the method: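 HepG2 cells (1500/well) were treated 16 h at 37 °C in complete medium, then caspase 3/7 activity was read by Caspase-Glo luminescence. Data were normalized to DMSO and 100 uM tamoxifen; AC50 came from Hill-equation fits of qHTS concentration-response.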

[15] = Cellular Toxicity (caspase-3) Jurkat (AID 655); details: Jurkat caspase-3 activation, luminescence, DMSO = 0%, tamoxifen = 100%; at 92.2 µM (top of the series);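 note: cells exposed to compound for 16 h at 37 °C before reading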
Summary of the method: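 Luminescent Caspase-Glo 3/7 read-out (20 min, room temperature) after 16 h compound treatment at 37 C of 5000 Jurkat cells per well. AC50 derived by Hill-equation fitting, scaled between DMSO basal and 100 uM tamoxifen stimulation.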

[16] = Cellular Toxicity (caspase-3) HUV-EC-C (AID 656)
Summary of the method: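 Luminescent Caspase-Glo 3/7 readout after 16 h, 37 °C compound exposure of HUV-EC-C endothelial cells, 1000 per well, complete medium. AC50 derived by Hill fitting, with DMSO as baseline and 100 uM tamoxifen as full activation.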

[17] = Cellular Toxicity (caspase-3) SHSY5Y (AID 657)
Summary of the method: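 Luminescent Caspase-Glo 3/7 read-out, 1 hr room temperature, follows 16 hours of compound treatment of SH-SY5Y cells at 37 °C. Normalization: DMSO basal, 10 uM staurosporine as 100%; AC50 values from Hill-equation concentration-response fits.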

[18] = Cellular Toxicity (caspase-3) MRC-5 (AID 659);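 note: 0% = DMSO basal and 100% = 10 µM staurosporine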
Summary of the method: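 Luminescence from caspase-cleaved aminoluciferin substrate (Caspase-Glo 3/7, 1 hr RT) reports caspase 3/7 activity in MRC-5 lung fibroblasts after 16 hr compound exposure. Normalized to DMSO basal and 10 uM staurosporine as 100%; AC50 from Hill fits.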

[19] = Cellular Toxicity (caspase-3) Mesangial (AID 660);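 note: cells exposed to compound for 16 h before the caspase read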
Summary of the method: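 Human renal glomerular mesangial cells, 1000/well, 5 h at 37 C before 16 h compound treatment. Caspase-Glo 3/7 luminescence after 20 min; normalized to DMSO and 100 uM tamoxifen, AC50 from Hill fit.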

[20] = Cellular Toxicity (caspase-3) SK-N-SH (AID 661);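 note: 0% = DMSO basal and 100% = 10 µM staurosporine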
Summary of the method: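 Human SK-N-SH neuroblastoma cells, 1500/well, were exposed to compounds for 16 hours at 37 °C. Caspase-Glo 3/7 luminescence was normalized to DMSO (basal) and 10 uM staurosporine (100%), and AC50 came from a Hill fit.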

[21] = Cellular Toxicity (caspase-3) H-4-II-E (AID 663); details: Potency: caspase-3 activation;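 note: cells exposed to compound for 16 hr before readout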
Summary of the method: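 Luminescence from caspase-cleaved aminoluciferin substrate, read 20 min after reagent addition, reports caspase 3/7 activation in rat H-4-II-E cells after 16 hr compound exposure. Normalized to DMSO (basal) and 100 uM tamoxifen (100%); AC50 from Hill fits.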

CC12CCC(CC1=O)C2(C)C (stereo unspecified)
inactive: Potency [1] > 92 µM | Potency [2] > 92 µM | Potency [3] > 92 µM | Potency [4] > 92 µM | Potency [5] > 92 µM | Potency [6] | activity change, negative = cytotoxicity [7] -9.82% | Potency [8] | outcome [9] | Potency [10] | Potency [11] | activity change, negative = cytotoxicity [12] -5.29% | activity change, negative = cytotoxicity [13] -11.1% | outcome [14] | caspase-3 activation [15] -3.1% | outcome [16] | outcome [17] | outcome [18] | outcome [19] | outcome [20] | Potency [21]
